Assay results taken from PubChem BioAssay (NCI).
About 83,000 compounds went through this panel and 20% of them were active in at least one assay; those are over-represented in the sample as a whole.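 For each line, cells grew in 96-well plates with the test compound present at a single concentration for 48 hours.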 A number with no mark means an inactive call. Active and inactive are the calls of the source.

Tested on: MDA-MB-435 melanoma
Assay: NCI-60 one-dose screen, 48 h (100 = growth as untreated, 0 = no growth, -100 = all killed)
Details: 10 µM unless noted
Experimental: Growth inhibition of the MDA-MB-435 human Melanoma tumor cell line is measured as a screen for anti-cancer activity. Cells are grown in 96 well plates and exposed to the test compound for 48 hours. Compounds are tested at a single concentration, which is 10^-5 M for most compounds. The reported endpoint is percent growth (GI% or GIPRCNT), where numbers from 0 - 100% represent growth inhibition, and numbers from -100% - 0 represent cell death. For example, a value of 40 represents 60% growth inhibition. A value of 0 means no net growth occurred over the course of the experiment. A value of -40 indicates 40% of cells at the beginning of the experiment died by the end of the experiment. A value of -100 means all cells are dead at the end of the experiment.
NCI-60 Human Tumor Cell Lines Screen was performed using the standard one-dose NCI protocol, which is described in more detail at https://dtp.cancer.gov/discovery_development/nci-60/default.htm.
Compounds with GIPRCNT values below 10 were considered active. Activity score was based on GIPRCNT using the following formula: […]
Score is 0 for GIPRCNT values of 100 or above, 50 for GIPRCNT values of 0, and 100 for GIPRCNT values of -100.

Q: With CCn1cc(-c2[nH]c(=S)ncc2-c2ccc(Cl)cc2)c(-c2ccc(Br)cc2)n1 as the compound, how does the growth read?
A: The growth was 85%.

Q: How did the growth turn out when O=C1CC(c2ccccc2)Cc2nc3ccc(Br)cc3cc21 (stereo not given) was run?
A: The growth was -39.8% (active).

Q: Cc1c(Cn2cc(COc3ccc(Br)cc3)nn2)c(C)c(Cn2cc(COc3ccc(Br)cc3)nn2)c(C)c1Cn1cc(COc2ccc(Br)cc2)nn1 was tested. Which growth did it give?
A: The growth was 98.7%.

Q: Cn1cc(-c2nnc(-c3cn(C)c4ncc(Br)cc34)s2)c2cc(Br)ccc21 was tested. Which growth did it give?
A: The growth was 92.1%.

Q: With COc1cc2c(c(OC)c1OC)-c1cc(I)c(O)cc1[C@@H](NC(C)=O)CC2 as the compound, how does the growth read?
A: Its growth is 6.18% (active).

Q: With Cn1cc(-c2noc(-c3cn(C)c4ncc(F)cc34)n2)c2cc(Cl)ccc21 as the compound, how does the growth read?
A: The growth was 68.5%.

Q: With CN(C)CCOc1ccc(/C(=C(/CCCl)c2ccccc2)c2ccccc2)cc1 as the compound, how does the growth read?
A: Its growth is -7.62% (active).

Q: How did the growth turn out when CC1=CCc2ccccc21 was run?
A: Its growth is 106%.

Q: Which growth does the source give for CCN(CC)c1ccc2cc(C(Nc3ccc(C)cc3)c3nnnn3C(C)(C)C)c(=O)oc2c1 (stereo not given) here?
A: Its growth is 97.5%.

Q: For O=C(O)CSCc1nnc2n(Cc3ccccc3)c(=O)c3c4c(sc3n12)CCCC4, which growth is on record?
A: The growth was 112%.

Q: For CC(C)(C)c1cc(C(=O)Nc2ccccc2C(=O)NCCN)cc(C(C)(C)C)c1, which growth is on record?
A: Its growth is -73.3% (active).

Q: With C[n+]1c2ccccc2nc2c(N)cc(N)cc21 as the compound, how does the growth read?
A: Its growth is 126%.

Q: For C=CCCCCCCCCC(=O)OC(C)C, which growth is on record?
A: The growth was 111%.

Q: With CC(C)[C@H]1COC(=O)N1[C@@H]1C(=O)N([C@@H](CCC(=O)N2CCN(C3CCCC3)CC2)C(=O)N[C@@H]2CCCc3ccccc32)[C@@H]1/C=C/c1cccc(Cl)c1 as the compound, how does the growth read?
A: Its growth is 32.7%.

Q: Which growth does the source give for Cc1ccc2c(n1)C(=O)C(Cl)=C(Nc1ccc(N3CCN(C)CC3)cc1)C2=O here?
A: Its growth is -99.1% (active).

Q: Which growth does the source give for C[n+]1cccc(NC(=O)c2ccc3ccc4ccc(C(=O)Nc5ccc[n+](C)c5)nc4c3n2)c1 here?
A: Its growth is 67.8%.

Q: For Cc1ccc(-c2cc(-c3ccc(C)cc3)nc(NCCNc3ccnc4cc(Cl)ccc34)n2)cc1, which growth is on record?
A: Its growth is -76.4% (active).

Q: For CCN(CC)CCS(=O)(=O)CCNc1ccnc2cc(Cl)ccc12, which growth is on record?
A: The growth was 3.99% (active).

Q: For C=C(CC(=O)OC)C(C)=O, which growth is on record?
A: Its growth is 116%.

Q: How did the growth turn out when Cc1cnc([C@]23CC[C@@H](C)[C@H](C)[C@H]2C2=CC[C@@H]4[C@@]5(C)Cc6c([nH]c7ccccc67)C(C)(C)[C@@H]5CC[C@@]4(C)[C@]2(C)CC3)o1 was run?
A: Its growth is -16.7% [100 µM] (active).

Q: For CC(C)c1ccc(C(=O)Nc2nc3ccc(O)cc3s2)cc1, which growth is on record?
A: Its growth is 22%.

Q: Which growth does the source give for Cc1cc(C)c(-c2cc(O)c(-c3c(C)cc(C)cc3C)cc2O)c(C)c1 here?
A: Its growth is 2.34% (active).

Q: CCOC(=O)c1nn(C2CCCCO2)c2ccc(NC(=O)CN3CCOCC3)cc12 (stereo not given) was tested. Which growth did it give?
A: Its growth is 106%.

Q: Which growth does the source give for CCOC(=O)C1=C(C(=O)c2ccc(Br)cc2)C(c2ccc(Br)cc2)NC(=S)N1 (stereo not given) here?
A: Its growth is 107%.

Q: How did the growth turn out when O=C(O)c1cn(C2CC2)c2cc(N3CCN(Cc4c(O)ccc5ccccc45)CC3)c(F)cc2c1=O was run?
A: Its growth is 24.3%.

Q: For Nc1cc(C(=O)O)[nH]c(=S)n1, which growth is on record?
A: The growth was 98%.

Q: Which growth does the source give for CC1Cc2c(Cl)ncnc2N(C)c2ccc(O)cc21 (stereo not given) here?
A: Its growth is 30.5%.

Q: N#CCCc1c[nH]c2ccccc12 was tested. Which growth did it give?
A: Its growth is 101%.

Q: With CCc1ccc(NC(=O)N[C@@H](Cc2cc(F)cc(F)c2)C(=O)N[C@@H]2C(=O)N3C[C@H](O)C[C@H]3C(=O)N3CCOC[C@H]3C(=O)N[C@@H](C)C(=O)N3C[C@H](C)C[C@H]3C(=O)O[C@H]2C)cc1 as the compound, how does the growth read?
A: The growth was 21.5%.

Q: With COc1ccc2c(c1)C(C)Cc1c(Cl)ncnc1N2C (stereo not given) as the compound, how does the growth read?
A: The growth was -25.2% (active).

Q: COC(=O)[C@]1(C)CC[C@]2(C)CC[C@]3(C)C(=CC(=O)[C@@H]4[C@@]5(C)CCC(=O)NC(C)(C)[C@@H]5CC[C@]43C)[C@@H]2C1 was tested. Which growth did it give?
A: The growth was -48.8% [100 µM] (active).

Q: With O=C(Nc1ccc(Cl)c(C(F)(F)F)c1)Nc1ccc(-c2cccnc2)cc1N1CCC(CO)CC1 as the compound, how does the growth read?
A: Its growth is 15.5%.

Q: For COc1ccc(-c2c(C)nn3c(NCCN4CCOCC4)cc(C)nc23)cc1OC, which growth is on record?
A: The growth was 101%.

Q: With O=C(NNc1ccc(-c2ccccc2)nn1)c1ccc(F)cc1 as the compound, how does the growth read?
A: Its growth is 100%.

Q: With COc1cc(NCc2cn(-c3ccc(C(=O)O)cc3)nc2-c2ccc(C(=O)O)cc2)cc(OC)c1OC as the compound, how does the growth read?
A: The growth was 102%.

Q: How did the growth turn out when COCCCNc1nc(NC(=O)c2cc(Br)cc(C(F)(F)F)c2)cc(-c2cccnc2)n1 was run?
A: Its growth is 88.4%.

Q: For Nc1ccc2c(c1)Cc1cc(NC(=O)C(F)(F)F)ccc1-2, which growth is on record?
A: The growth was 102%.

Q: With O=S(=O)(/N=c1/n(-c2ccccc2)nc2n1CCN2C1=NCCN1)c1ccc(-c2ccccc2)cc1 as the compound, how does the growth read?
A: Its growth is 94.4%.

Q: For COc1ccc(OC)c([N+](=O)[O-])c1C(=O)CNC(C)=O, which growth is on record?
A: The growth was 103%.

Q: Which growth does the source give for Cc1cc(C)nc(SCC(=O)Nc2cccc(N=Cc3ccccc3O)c2)n1 here?
A: The growth was 99.2%.
